Drawing on PubChem BioAssay AID504329 (Southern Research Specialized Biocontainment Screening …, 2011), this text covers inhibition for 27 compounds.

About 1,000 (0.29%) of roughly 340,000 compounds were called active. Only a sample is shown. Entries with a potency or affinity are not part of this list. Unmarked numbers belong to inactive results. Cut-off read from the data, not from the text of the source: inconclusive = inhibition above about 27% without an active follow-up result; inactive = below that.

The experiment is described as follows: NS1A inhibition, H1N1 influenza, cell based functional assay (AID 504329). The conditions noted are these: percent inhibition, at 12.5 µM, active compounds read high.
For `O=C(CNC1CCCCC1)Nc1ccc([N+](=O)[O-])cc1C(=O)Nc1ccccc1F`, the inhibition is -6.89%. As to `COc1ccc(NC(=O)c2cc([N+](=O)[O-])ccc2NC(=O)CNC2CCCCC2C)c(OC)c1` (configuration not stated), the inhibition was -6.01%. As to `COc1cc(NC(=O)c2cc([N+](=O)[O-])ccc2NC(=O)CNCc2ccccn2)cc(OC)c1`, the inhibition is -1.96%. Regarding `O=C(CN1CCN(c2ccccn2)CC1)Nc1ccc([N+](=O)[O-])cc1C(=O)Nc1ccccc1F`, the inhibition is 12%. `CCn1c(=O)c([N+](=O)[O-])c(NC2CCS(=O)(=O)C2)c2ccccc21` (configuration not stated): the inhibition was -2.22%. As to `CC(C)C(c1nnnn1C(C)(C)C)N1CCC(Cc2ccccc2)CC1` (configuration not stated), the inhibition was -3.35%. Consider `CCCN(CCC)Cc1c(C(=O)N/N=C/C(C)=C\c2ccccc2)nnn1-c1nonc1N`, for which the inhibition was 6.9%. As for `COc1cc(/C=C(\NC(=O)c2ccccc2)C(=O)NC(C(=O)O)c2ccccc2)cc(OC)c1OC` (configuration not stated), the inhibition is 2.4%. Regarding `O=[N+]([O-])c1ccc(O)c2cccnc12`, the inhibition is -3.9%. The value for `Cc1ccc([N+](=O)[O-])c2cccnc12` was -5.17%; that for `CC(C)COCc1ccc(O)c2ncccc12` was 1.04%; that for `Cc1ccc(NCc2ccc(O)c3ncccc23)cc1` was -2.47%.

With `Cc1ccccc1-c1nn[nH]n1`, the inhibition is -2.96%. For the compound `c1ccc2c(-c3nn[nH]n3)cccc2c1`, the inhibition is -2.59%.

Regarding `Cc1ccccc1NCc1ccc(O)c2ncccc12`, the inhibition was 11.8%.

`Cc1cccc(NCc2ccc(O)c3ncccc23)c1`: the inhibition was -1.23%. The same measure for `Cc1ccccc1Nc1nc(-c2cccnc2)nc2ccccc12`: -4.04%. The value for `CCOc1ccccc1-n1c(O)c(C=NCCCn2ccnc2)c(=O)[nH]c1=O` was 3.36%; that for `CN1CCC(N(C)C(=O)c2ccccc2F)CC1` was 17.7%; that for `CN1CC2=Cc3ccccc3OC23Oc2ccccc2C=C3C1` was 3.84%.

In the case of `O=C(CCCOc1ccccc1)Nc1cccc(S(=O)(=O)N2CCCCC2)c1`, the inhibition was -17.5%. Take `CCN1CCN(C(=O)CS(=O)(=O)Cc2nc(-c3cccc(OC)c3)oc2C)CC1`: the inhibition was -5.29%. With `NC(=O)C1CCN(S(=O)(=O)Cc2ccccc2Cl)CC1`, the inhibition is 4.51%. The value for `COc1ccc(CNC(=O)c2cc(C)nn2-c2ccccc2)cc1` was 0.54%; that for `COC(=O)c1ccc(Cn2nc(-c3ccccc3)ccc2=O)cc1` was -6.12%. The value for `O=C1OCC(c2ccccc2)=C1c1ccccc1[N+](=O)[O-]` was -4.03%.

`COCCn1ccc2c(OCC(=O)NCCc3ccccc3)cccc2c1=O`: the inhibition was -4.46%.
